Article PMC5540273 (PLoS ONE, 2017)

The compounds below were run on T1, PCTK3. Details: concentration: 1 μM, replicates: in singlicate; n = 1.
T1 construct: gene CDK18
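Note: KINOMEscan kinase panel screen.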

Row | Structure (SMILES) | %Inh
1 | CC(C)(C)c1ccc2nccc(Nc3cccc(O)c3)c2c1 [GW856795] | 0%
2 | COc1cccc(C2=C(Nc3ccc(Cl)c(C(=O)O)c3)C(=O)NC2=O)c1 [SB-390769] | 29%
3 | Cc1ccc(F)c(C(=O)Nc2cccc(-c3nn4ccccc4c3-c3ccnc(Nc4cccc(F)c4)n3)c2)c1F [GSK361061] | 16%
4 | O=C(Nc1n[nH]c2nc(-c3ccc(O)cc3)ccc12)C1CC1 [SB-710363] | 6%
5 | c1ccc(-c2n[nH]cc2Nc2ccnc3ccccc23)nc1 [GW694077] | 9%
6 | CCn1c(-c2nonc2N)nc2c(C#CC(C)(C)O)ncc(OCCCCN)c21.O=C(O)C(F)(F)F.O=C(O)C(F)(F)F [GSK507274] | 0%
7 | O=C(Nc1cccc(-c2nn3ccccc3c2-c2ccnc(Nc3cccc(C(F)(F)F)c3)n2)c1)c1c(F)cccc1F [GSK292658] | 0%
8 | Nc1n[nH]c2cnc(-c3ccccc3)cc12 [SB-642124] | 10%
9 | CN(c1ccc(NC(=O)Nc2cc(C(F)(F)F)ccc2F)cc1)c1ccnc(Nc2ccc(S(N)(=O)=O)cc2)n1 [GW809893] | 95.5%
10 | Clc1ccc(-c2nn3ncccc3c2-c2ccnc(Nc3ccc4c(c3)OCCO4)n2)cc1 [GW829116] | 0%
11 | Cn1cc(-c2[nH]c3cc(NC(=O)[C@H](N)C4CCCCC4)cc4c3c2C=NNC4=O)cn1 | 0%

The compounds below were run on PDGFRA. Details: concentration: 1 μM, replicates: in singlicate; n = 1.

Row | Structure (SMILES) | %Inh
12 | FC(F)(F)c1ccc(/C=C/c2cncnc2Nc2ccc3[nH]c(Cc4ccccc4)nc3c2)cc1 [GW709199] | 0%
13 | O=C(Nc1cccc(-c2nn3ccccc3c2-c2ccnc(Nc3cccc(F)c3)n2)c1)c1c(F)ccc(F)c1Cl [GSK357952] | 18%
14 | O=C(Nc1ccccc1F)NC1CCN(c2ccnc(Nc3ccc(F)cc3)n2)CC1 [GSK1379800] | 0%
15 | Cc1occc1-c1ncc(OC[C@@H](N)Cc2c[nH]c3ccccc23)cc1-c1ccc2[nH]nc(C)c2c1.O=C(O)C(F)(F)F [GSK682037] | 0%
16 | C[C@@H]1CC[C@@H](C(=O)Nc2ccccc2)CN1c1cc(-c2ccc3c(N)n[nH]c3c2)nc(N)n1 [GSK2286062] | 0%
17 | Cl.NC(=O)c1cccc(Nc2nccc(Nc3ccc(Oc4c(Cl)cccc4Cl)c(Cl)c3)n2)c1 [GW659009] | 0%
18 | Cc1ccc(C(=O)Nc2ccc(Nc3ccnc4cc(-c5nccs5)ccc34)cc2O)cc1.Cl [GW494702] | 28%
19 | CNC(=O)c1ccccc1Nc1nc(Nc2ccc(N3CCOCC3)cc2)ncc1Cl.Cl [GSK1576028] | 80%
20 | COc1cc(Nc2nccc(-c3c(-c4cccc(NC(=O)c5c(F)cccc5F)c4)nn4ccccc34)n2)cc(OC)c1OC [GSK323521] | 89%
21 | Nc1ncnc2c1nc(-c1ccccc1)n2-c1ccccc1 [SKF-97293] | 36%
22 | Fc1ccc(-c2ncn(C3CCNCC3)c2-c2ccnc(Oc3ccc(-c4ccccc4)cc3)n2)cc1 [SB-245391] | 23%
23 | Cl.Cl.NCC(NCc1ccc(-c2ccnc3[nH]ccc23)s1)c1ccccc1 (stereo not drawn) [GSK1321565] | 5%
24 | CC(=O)N1CCN(c2ccc(Nc3nccc(-c4sc(C(C)C)nc4-c4cccc(NS(=O)(=O)c5cccc(Cl)c5)c4)n3)cn2)CC1 [GSK1660437] | 73%
25 | COc1ccc(Nc2nccc(N3CCC(NC(=O)Nc4cccc(OC)c4)C3)n2)cc1 (stereo not drawn) [GSK1379742] | 0%
26 | Cl.Cl.NCC(NC(=O)c1cc(-c2ccccc2)c(-c2ccnc3[nH]ccc23)s1)c1ccccc1 (stereo not drawn) [GSK1321561] | 0%
27 | O=C(Nc1n[nH]c2cc(-c3ccoc3)ccc12)C1CC1 [SB-738481] | 62%
28 | Cl.c1ccc(-c2ccc3c(Nc4ccc5[nH]ccc5c4)ccnc3c2)nc1 [GW440138] | 99.2%
29 | COc1cc(Nc2nccc(-c3c(-c4cccc(NC(=O)c5c(F)cccc5F)c4)nn4ncccc34)n2)cc(OC)c1OC [GSK327238] | 90.2%
30 | CCCCc1nn2ncccc2c1-c1ccnc(Nc2ccc(N3CCN(C)CC3)cc2)n1 [GW684941] | 98.8%

Row | Structure (SMILES) | %Inh
31 | Nc1ncc(-c2ccc3nccc(-c4ccncc4)c3c2)cc1S(=O)(=O)N1CCOCC1 [GSK1627798] | 0%
32 | Cc1ccc(S(=O)(=O)Nc2ccc(Nc3nccc(Nc4cccc5[nH]ncc45)n3)cc2)cc1 [GSK581271] | 0%
33 | COc1ccc(Nc2nccc(NCCNC(=O)c3cc4ccccc4s3)n2)cc1 [GSK1379896] | 0%
34 | NCCCC(NC(=O)c1cc(Br)c(-c2ccnc3[nH]ccc23)s1)c1ccccc1.O=C(O)C(F)(F)F.O=C(O)C(F)(F)F (stereo not drawn) [GSK1287544] | 0%
35 | CC(C)c1nc(-c2cccc(NS(=O)(=O)c3c(F)cccc3F)c2F)c(-c2ccnc(Nc3ccc(N4CCOCC4)nc3)n2)s1 [GSK2008607] | 90%
36 | O=C(NC1CCN(c2ccnc(Nc3ccc(F)cc3)n2)C1)c1cc2ccccc2s1 (stereo not drawn) [GSK1379716] | 0%
37 | Nc1ncc(-c2cccnc2)c2scc(-c3ccc4c(c3)CCN4C(=O)Cc3ccccc3)c12 [GSK683281] | 53%
38 | CC(C)(C)c1ccc2nccc(Nc3cccc(O)c3)c2c1 [GW856795] | 81%
39 | COc1cccc(C2=C(Nc3ccc(Cl)c(C(=O)O)c3)C(=O)NC2=O)c1 [SB-390769] | 0%
40 | Cc1ccc(F)c(C(=O)Nc2cccc(-c3nn4ccccc4c3-c3ccnc(Nc4cccc(F)c4)n3)c2)c1F [GSK361061] | 6%
41 | O=C(Nc1n[nH]c2nc(-c3ccc(O)cc3)ccc12)C1CC1 [SB-710363] | 48%
42 | c1ccc(-c2n[nH]cc2Nc2ccnc3ccccc23)nc1 [GW694077] | 20%
43 | CCn1c(-c2nonc2N)nc2c(C#CC(C)(C)O)ncc(OCCCCN)c21.O=C(O)C(F)(F)F.O=C(O)C(F)(F)F [GSK507274] | 0%
44 | O=C(Nc1cccc(-c2nn3ccccc3c2-c2ccnc(Nc3cccc(C(F)(F)F)c3)n2)c1)c1c(F)cccc1F [GSK292658] | 10%
45 | Nc1n[nH]c2cnc(-c3ccccc3)cc12 [SB-642124] | 0%
46 | CN(c1ccc(NC(=O)Nc2cc(C(F)(F)F)ccc2F)cc1)c1ccnc(Nc2ccc(S(N)(=O)=O)cc2)n1 [GW809893] | 96.1%
47 | Clc1ccc(-c2nn3ncccc3c2-c2ccnc(Nc3ccc4c(c3)OCCO4)n2)cc1 [GW829116] | 24%
48 | Cn1cc(-c2[nH]c3cc(NC(=O)[C@H](N)C4CCCCC4)cc4c3c2C=NNC4=O)cn1 | 99.7%
